Results from the supplement of paper PMC11417369.
± gives the standard deviation of the averaged measurements. Whole data set: some 25,000 sequences, median “ln(normalized median fluorescence intensity)” near 8.9, cut for the highest 2% near 10. Shown is part of a subset that was picked to be rich in the highest values.

test system: PfAP2-LT AP2 domain (GST-tagged); experiment: gcPBM binding intensity (ln(normalized median fluorescence intensity)); higher = stronger DNA binding
Outline: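 The binding buffer was 1× PBS containing 1% milk, 0.2 mg/ml BSA, 0.5% salmon testes DNA and 0.03% Triton X-100. In it, GST-tagged P. falciparum DNA-binding domains expressed in E. coli were applied for 1 h to an Agilent 4 × 180k array of primer-extended double-stranded 36-bp intergenic genomic probes plus negative controls. Binding intensity, read with Alexa488 anti-GST antibody and a 488 nm scan, is the highest Masliner-normalised natural-log median intensity across replicate spots of either probe orientation.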

| Sequence | gcPBM binding intensity (ln) |
| --- | --- |
| AGGAAATGTTTATATACATGCATAATTAAATATAAT [TGCATGCA_site672] | 8.74 ± 0.46 |
| TGCACCCACCAACACACACACAACTAAAAAATAATG [CACACA_site2566] | 9.71 ± 0.42 |
| AAAACACGCGGACACACACACACACGCCCACATATA [CACACA_site7105] | 10.1 ± 0.33 |
| TATAGATACATATACACACACACACCCACATATATA [CACACA_site3436] | 9.94 ± 0.11 |
| TACACCCATAGACACACACACACGCATAAAAAAAAA [CACACA_site8428] | 9.95 ± 0.55 |
| TTTTCTAAATTAATAATACACACTTGCTAAAATCAT [CACACA_site3207] | 8.47 ± 0.46 |
| TGTACACCCAGAAATGCACACACATATATATATATA [CACACA_site8716] | 9.94 ± 0.29 |
| CATACATATAAACACACACACACACCCACCCACAAA [CACACA_site8059] | 10.4 |
| AACAAATACAGACACACACACACACCCAAAAAAAAA [CACACA_site515] | 10.2 ± 0.26 |
| CACGCACGCACATACACACACATACACATATAAATA [CACACA_site6907] | 9.72 ± 0.45 |
| ACTTGTAAGAAACACACACACACACCCATATATATA [CACACA_site796] | 10.2 ± 0.16 |
| AGTAGTCTGGAGAAAAGTACATAGTATCTGGTAACC [XGTACX_site2024] | 8.81 ± 0.58 |
| GAGAAATGGAGACACACACACATATTATATATATAT [CACACA_site1532] | 9.85 ± 0.15 |
| ATATAATCAGCTTCTCTTTTATGCTAAAAAAAAAAA [CACACA_negctrl_site1310] | 8.25 ± 0.3 |
| ATAAAGCACACCGACACACACATATTTATATTTATA [CACACA_site6620] | 9.68 ± 0.43 |
| AATAAAATAATAGGCACACATATATATATATATTAT [CACACA_site273] | 9.2 ± 0.37 |
| CAAAACATTTTATCTACACACATATATAAATAAATA [CACACA_site3220] | 8.88 ± 0.38 |
| ATATATAAAAAAGCTAGTACACAAAAATATATAATG [XGTACX_site3001] | 8.95 ± 0.54 |
| ATTTCTCTATCGTAATGTACATAAAAAATGAAAAAA [XGTACX_site1201] | 8.51 ± 0.51 |
| TAAATTAAAAAAAATACACACACACCGACACATATA [CACACA_site9084] | 9.84 ± 0.26 |
| AAAAAAAATACATACACACACACACCCACATATATA [CACACA_site3561] | 10.13 ± 0.05 |
| AAAAAATATTGAAGTACACACATTATAAACTTTTTT [CACACA_site5029] | 8.86 ± 0.49 |

| Sequence | gcPBM binding intensity (ln) |
| --- | --- |
| TATCAAAAAAAAAGTAGTACGATAATAGTTTCCCAA [XGTACX_site1812] | 8.73 ± 0.4 |
| ATTAATAAATAAATGACACACACACCCACAAAAAAA [CACACA_site8839] | 9.9 ± 0.12 |
| CTGAAGGAAAAAGAAAGTACTTTTTTTTTTTTGAAG [XGTACX_site5973] | 8.22 ± 0.68 |
| TACAAATATGGACACACACACATATTTATATTTATA [CACACA_site6420] | 9.73 ± 0.4 |
| AAAAAATATAAAAAAACACACAAAAAAAAAAAAAAA [CACACA_site1382] | 8.6 ± 0.59 |
| TATATTGCCCTTCACACACACACATATATATATATA [CACACA_site2492] | 10 ± 0.13 |
| ATAAATACTAGGCACACACACATATATATATATATA [CACACA_site2080] | 10.4 ± 0.014 |
| CATAAATACATACATACACACATATATATATATATA [CACACA_site2106] | 9.88 ± 0.085 |
| TCGTCTCTTCTTGTTCTGTTTTAGAAGGCTATATAT [CACACA_negctrl_site180] | 8.88 ± 0.44 |
| ATTATGCACCAACACACACACACACCCCTAAAAAAT [CACACA_site2568] | 10.04 ± 0.057 |
| AATTAAATTATAAGCACACACATATATATATATATA [CACACA_site3351] | 9.81 ± 0.057 |
| ATAATTATATTTAGTGGTACTACTTTTGATAATTAG [XGTACX_site6562] | 8.63 ± 0.42 |
| TATATAAATAGATACACACATACATACATACATACA [CACACA_site260] | 9.61 ± 0.37 |
| CTGTTTAAAATATAAACACACATTGTTTGCTTTAGA [CACACA_site1301] | 8.71 ± 0.4 |
| ACAAGAACAGAACGTACACACACATATATATATATA [CACACA_site9143] | 10.175 ± 0.0071 |
| TATAAAAAAATATATATATATATTATATGTGTAGAA [TGCATGCA_negctrl_site391] | 8.71 ± 0.54 |
| ATATTTTCCCTTTATAGGAGCACAAAAATTAAATGT [CACACA_negctrl_site1114] | 8.46 ± 0.35 |
| TTATCTCTACAAAGTGCACACACGTAAAAACATATA [CACACA_site3957] | 9.09 ± 0.35 |
| TCATATGTGAAACACACACACACACCCAAAAAAACA [CACACA_site3247] | 10.06 ± 0.028 |
| AAAAAATATATATTAACACACACACTAATAAAAAAA [CACACA_site8366] | 9.56 ± 0.17 |
| AAAAAAAAATTAAAAACACACATATAAATAAATATA [CACACA_site6845] | 8.76 ± 0.54 |
| AAAGATAAAAAAAGTACACACACACCGATATATATA [CACACA_site9006] | 10 ± 0.14 |

| Sequence | gcPBM binding intensity (ln) |
| --- | --- |
| TACATAAAATATATCACACATATAATATATATATAT [CACACA_site5834] | 8.86 ± 0.35 |
| TATAAGAAATAAAACCTGATTATAAACCTGTAACCA [CACACA_negctrl_site1302] | 8.63 ± 0.37 |
| ATATTAAGGTTTATATTTTAACTTATTATTTTATTC [CACACA_negctrl_site795] | 8.7 ± 0.49 |
| TAATAAATAAGACACACACACATATATATATATTAT [CACACA_site1389] | 9.8 ± 0.2 |
| TATATATACAGACACATACACACAAATAAAAAAACA [CACACA_site3413] | 9.39 ± 0.35 |
| TGAATAAATATATATACACACATATATGTATATATT [CACACA_site1642] | 8.95 ± 0.37 |
| AAAAAAAAAAAAAAAACACACATAAAAATATAATAA [CACACA_site3855] | 8.74 ± 0.63 |
| AATATACAAAATATCACACATATAAAATAATATATA [CACACA_site6067] | 8.88 ± 0.45 |
| TTAACAAAGAAACACACACACACACCCAAAAAAAAA [CACACA_site516] | 10.2 ± 0.11 |
| GATCTACATGAAAGGACACACAAATATATATATATA [CACACA_site84] | 9.62 ± 0.35 |
| GTACATACATAAAACACACACATATAGATTTATATA [CACACA_site6945] | 9.47 ± 0.33 |
| GACATATTCCCCCCCACACACACACCCACATACATA [CACACA_site2302] | 11.1 ± 0.18 |
| ATTAATTATTTCAATGCATGTGAACACTATATATAA [TGCATGCA_site600] | 8.84 ± 0.42 |
| GCATACATCAAGCACACACACACACGCACACGCACA [CACACA_site6311] | 10.2 ± 0.19 |
| TAAATACAGACATACACACATACACCCACATATATA [CACACA_site547] | 9.76 ± 0.38 |
| GGAAAAAATATATGCACACCCCCCAAAAAAAAAAAA [CACACA_site2222] | 10.5 ± 0.13 |
| AAAAAAAAAACATACACACACATATAGATTTATATG [CACACA_site6847] | 9.31 ± 0.35 |
| TATATACACAAACACACACACACATACACCCACATA [CACACA_site8504] | 10.2 ± 0.16 |
| TTTCCCCCATATAATGAACACACACCCTCCTCATAA [CACACA_site8110] | 9.84 ± 0.41 |
| AAAGAAAAAAAAAACACACACACACGCATTCAATAT [CACACA_site6169] | 10.1 ± 0.13 |
| AATTAAATTACTTATACACACATAAAATGGGTGTAT [CACACA_site4703] | 8.97 ± 0.37 |
| CATACATACATACATACACACATACAGATATATATA [CACACA_site4890] | 9.4 ± 0.38 |

| Sequence | gcPBM binding intensity (ln) |
| --- | --- |
| AATTGTGCATTATATTGTACACGTGTTGTATATATT [XGTACX_site975] | 9.18 ± 0.33 |
| AAAGAAAGAAGACACACACACATATATAAATATCAA [CACACA_site7715] | 9.88 ± 0.23 |
| CAAAAGCGATACGGCACACATTTCCTGTTTAAATGA [CACACA_site5519] | 8.99 ± 0.58 |
| TCATAGTATAGACACACACACACACGCATATAAATA [CACACA_site6915] | 9.92 ± 0.13 |
| ATGAAAAAAAATAAAAAATATATATATATATATATA [CACACA_negctrl_site236] | 9.4 ± 0.4 |
| CATATATAAAAAAACACACACATATATATATATATA [CACACA_site1195] | 9.82 ± 0.042 |
| AAAAATTTGGCATACACACACACACGCACACGCACA [CACACA_site6422] | 10.2 ± 0.21 |
| TATATACACCCACATACACACAAATAAAAAAACACC [CACACA_site3414] | 9.64 ± 0.31 |
| TTTTGCAAATATTACTGTACACAATCTCATATAATT [XGTACX_site2584] | 8.81 ± 0.35 |
| CCCACAGACGGACACACACACATATATATATATATA [CACACA_site4351] | 10.4 ± 0.22 |
| AAAAAAAACAGACACACACACATACACATACATACA [CACACA_site2857] | 10.2 ± 0.19 |
| TATAAAAGGAAACACACACACATATATATATATATA [CACACA_site939] | 10.2 ± 0.32 |
| AAAAAAAAAAAAAAAGCACACATCATATTTTAATTC [CACACA_site9109] | 8.87 ± 0.28 |
| AGAAAAAAACAACATGCACACGCACCCACAAAAAAA [CACACA_site7908] | 9.51 ± 0.28 |
| TAAAAAGGAAAACACACACACACATATATATATATA [CACACA_site3588] | 10.2 ± 0.26 |
| TGTAAATTTGGCATCACACATAAATAAACATATAAA [CACACA_site4497] | 8.77 ± 0.45 |
| AAAAAAAAAAAACACACACACACACCGACAAAATAT [CACACA_site8411] | 10.4 ± 0.25 |
| ACCATATAAATAAACACACACACACCCATATATATA [CACACA_site2321] | 10 ± 0.36 |
| GTTGCCATCATTTGGCGTACAGTCAAAACCAAATCT [XGTACX_site1398] | 8.56 ± 0.37 |
| AATGAAGACTTTTTTACACACTTCATATATTATATA [CACACA_site2034] | 8.9 ± 0.39 |
| TTCTTTTTTCTTTATGGTACGTGTAATATATATCAA [XGTACX_site7960] | 8.82 ± 0.45 |
| CAACAAAATAAACACACACACACAAACACAAAAAAA [CACACA_site5806] | 10.2 ± 0.27 |
